The text below walks through data of the supplement of paper PMC11732987, “Enantioselective OTUD7B fragment discovery through chemoproteomics screening and high-throughput optimisation” (Communications Chemistry, 2025).

What all share (experiment): log2 ratio of Biotin-Ahx-Ub-VS probe labelling (fragment/DMSO); higher = less target engagement (more negative = stronger competition), active = hit call of the paper (q ≤ 0.05, log2 ratio ≤ -1)
Common to all, as to conditions: compound concentration: 200 uM; treatment time: 3 h

For experiment [1], the target named is T1, OTUD6B (UniProt Q8N6M0).
T1 sequence (whole entry): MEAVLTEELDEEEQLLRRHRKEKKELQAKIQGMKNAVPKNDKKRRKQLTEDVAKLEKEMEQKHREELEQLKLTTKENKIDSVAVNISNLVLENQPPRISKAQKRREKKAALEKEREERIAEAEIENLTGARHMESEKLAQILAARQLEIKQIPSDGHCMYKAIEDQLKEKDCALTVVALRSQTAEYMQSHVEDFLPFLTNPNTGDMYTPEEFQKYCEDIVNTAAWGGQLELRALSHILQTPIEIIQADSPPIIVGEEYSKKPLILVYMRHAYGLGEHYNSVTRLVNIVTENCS
Put shortly: (§1)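 HEK293T lysate in Tris/CHAPS/IGEPAL buffer with protease inhibitors (495 µg per sample) was given fragment at 200 µM or vehicle for 3 h, in triplicate. It then received Biotin-Ahx-Ub-VS at 0.5 µM final for 1 h. Labelled DUBs were NeutrAvidin-enriched, digested with LysC and trypsin, and run by diaPASEF LC-MS/MS. Values are average log2 fragment/vehicle ratios by unpaired t-test on global-median-normalised Spectronaut quantities of proteins with ≥2 unique peptides.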

In experiment [2] the target is T2, OTUD7B (UniProt Q6GQQ9).
T2 sequence (whole entry): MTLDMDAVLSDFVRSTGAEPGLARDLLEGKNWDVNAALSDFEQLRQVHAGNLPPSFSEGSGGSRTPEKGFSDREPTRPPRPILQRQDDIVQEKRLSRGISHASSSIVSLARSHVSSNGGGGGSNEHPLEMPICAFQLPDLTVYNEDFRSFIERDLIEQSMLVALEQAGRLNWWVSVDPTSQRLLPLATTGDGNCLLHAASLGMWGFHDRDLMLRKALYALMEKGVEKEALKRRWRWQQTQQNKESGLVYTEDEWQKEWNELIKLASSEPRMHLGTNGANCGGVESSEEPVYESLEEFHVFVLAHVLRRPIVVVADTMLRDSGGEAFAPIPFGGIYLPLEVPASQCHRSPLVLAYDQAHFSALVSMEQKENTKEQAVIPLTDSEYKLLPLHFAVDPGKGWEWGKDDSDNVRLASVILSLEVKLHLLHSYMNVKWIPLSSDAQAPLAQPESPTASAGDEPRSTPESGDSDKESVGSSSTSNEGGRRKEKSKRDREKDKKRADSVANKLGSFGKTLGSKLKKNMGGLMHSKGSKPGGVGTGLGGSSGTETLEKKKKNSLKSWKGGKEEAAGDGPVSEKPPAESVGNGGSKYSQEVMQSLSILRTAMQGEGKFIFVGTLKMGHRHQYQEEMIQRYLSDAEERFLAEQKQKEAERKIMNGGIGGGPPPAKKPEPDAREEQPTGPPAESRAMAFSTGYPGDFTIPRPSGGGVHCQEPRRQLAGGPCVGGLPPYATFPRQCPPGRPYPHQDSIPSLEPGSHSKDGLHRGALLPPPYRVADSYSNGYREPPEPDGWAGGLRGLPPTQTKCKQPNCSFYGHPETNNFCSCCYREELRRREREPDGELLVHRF
The procedure, abridged: as §1

Experiment [3] addresses PRPF8 (UniProt Q6P2Q9). The procedure, abridged:
as §1

The target in experiment [4] is T3, PSMD7 (UniProt P51665).
T3 sequence (whole entry): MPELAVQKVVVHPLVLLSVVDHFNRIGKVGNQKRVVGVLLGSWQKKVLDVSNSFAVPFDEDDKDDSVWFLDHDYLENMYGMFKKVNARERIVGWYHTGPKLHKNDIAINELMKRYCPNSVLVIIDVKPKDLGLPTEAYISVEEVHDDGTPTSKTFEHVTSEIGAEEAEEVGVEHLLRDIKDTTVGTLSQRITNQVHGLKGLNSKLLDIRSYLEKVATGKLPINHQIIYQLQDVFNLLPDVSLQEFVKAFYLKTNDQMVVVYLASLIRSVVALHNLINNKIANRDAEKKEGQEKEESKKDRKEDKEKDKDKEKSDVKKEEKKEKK
Put shortly: as §1

Experiment [5] concerns the target UCHL1 (UniProt P09936). The procedure, abridged: as §1
The target in experiment [6] is T4, UCHL3 (UniProt P15374).
T4 sequence (whole entry): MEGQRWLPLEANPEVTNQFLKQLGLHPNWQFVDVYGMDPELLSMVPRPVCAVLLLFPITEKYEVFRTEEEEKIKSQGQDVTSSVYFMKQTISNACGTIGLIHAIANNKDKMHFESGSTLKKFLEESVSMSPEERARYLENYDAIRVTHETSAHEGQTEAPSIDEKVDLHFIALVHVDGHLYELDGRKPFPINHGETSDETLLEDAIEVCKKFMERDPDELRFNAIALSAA
The procedure, abridged: as §1

The target in experiment [7] is T5, UCHL5 (UniProt Q9Y5K5).
T5 sequence (whole entry): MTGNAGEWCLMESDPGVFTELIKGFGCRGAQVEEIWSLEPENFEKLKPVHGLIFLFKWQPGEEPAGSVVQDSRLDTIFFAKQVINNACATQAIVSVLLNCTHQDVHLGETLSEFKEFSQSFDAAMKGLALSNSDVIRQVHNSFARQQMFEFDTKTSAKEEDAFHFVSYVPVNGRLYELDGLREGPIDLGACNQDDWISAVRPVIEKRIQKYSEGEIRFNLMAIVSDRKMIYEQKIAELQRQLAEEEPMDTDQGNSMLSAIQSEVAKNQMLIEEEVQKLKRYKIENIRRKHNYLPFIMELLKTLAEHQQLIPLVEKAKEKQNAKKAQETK
The procedure, abridged: as §1

Experiment [8] has as its target USP10 (UniProt Q14694). The procedure, abridged:
as §1

In experiment [9] the target is T6, USP15 (UniProt Q9Y4E8).
T6 sequence (whole entry): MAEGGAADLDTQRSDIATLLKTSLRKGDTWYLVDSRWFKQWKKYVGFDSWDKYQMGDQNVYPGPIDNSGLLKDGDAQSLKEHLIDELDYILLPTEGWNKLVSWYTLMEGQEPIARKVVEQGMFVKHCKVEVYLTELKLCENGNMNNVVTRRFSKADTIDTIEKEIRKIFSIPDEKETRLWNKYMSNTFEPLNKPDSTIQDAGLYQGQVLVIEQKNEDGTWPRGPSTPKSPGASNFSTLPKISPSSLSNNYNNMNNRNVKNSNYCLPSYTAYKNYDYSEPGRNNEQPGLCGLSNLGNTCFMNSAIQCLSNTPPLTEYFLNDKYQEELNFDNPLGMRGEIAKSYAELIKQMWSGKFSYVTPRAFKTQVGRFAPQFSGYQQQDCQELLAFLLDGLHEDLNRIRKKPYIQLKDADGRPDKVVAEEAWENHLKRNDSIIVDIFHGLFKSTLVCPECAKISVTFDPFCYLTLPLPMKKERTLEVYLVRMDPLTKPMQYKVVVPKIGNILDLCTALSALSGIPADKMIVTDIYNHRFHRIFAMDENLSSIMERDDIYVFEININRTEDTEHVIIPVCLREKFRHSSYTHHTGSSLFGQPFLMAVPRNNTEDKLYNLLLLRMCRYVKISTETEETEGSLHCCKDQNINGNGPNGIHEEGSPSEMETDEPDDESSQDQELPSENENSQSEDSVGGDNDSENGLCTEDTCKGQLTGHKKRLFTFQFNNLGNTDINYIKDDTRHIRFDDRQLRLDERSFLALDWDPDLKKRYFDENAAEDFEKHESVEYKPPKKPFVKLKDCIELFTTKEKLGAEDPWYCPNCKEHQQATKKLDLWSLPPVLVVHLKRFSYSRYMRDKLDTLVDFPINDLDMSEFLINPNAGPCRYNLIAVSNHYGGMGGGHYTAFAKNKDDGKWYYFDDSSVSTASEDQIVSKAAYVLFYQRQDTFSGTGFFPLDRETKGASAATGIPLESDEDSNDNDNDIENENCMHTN
The procedure, abridged: as §1

The target in experiment [10] is USP16 (UniProt Q9Y5T5). Put shortly:
as §1

Values without a mark were called inactive.

Chain of UCHL1 (P09936 whole entry, looked up): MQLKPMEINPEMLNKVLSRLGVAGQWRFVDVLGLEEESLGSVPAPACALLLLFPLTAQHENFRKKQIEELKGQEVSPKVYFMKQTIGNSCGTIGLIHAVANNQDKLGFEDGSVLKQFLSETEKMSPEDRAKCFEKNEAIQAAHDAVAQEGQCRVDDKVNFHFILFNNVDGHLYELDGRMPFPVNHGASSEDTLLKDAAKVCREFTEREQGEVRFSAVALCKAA
Chain of USP10 (Q14694 whole entry): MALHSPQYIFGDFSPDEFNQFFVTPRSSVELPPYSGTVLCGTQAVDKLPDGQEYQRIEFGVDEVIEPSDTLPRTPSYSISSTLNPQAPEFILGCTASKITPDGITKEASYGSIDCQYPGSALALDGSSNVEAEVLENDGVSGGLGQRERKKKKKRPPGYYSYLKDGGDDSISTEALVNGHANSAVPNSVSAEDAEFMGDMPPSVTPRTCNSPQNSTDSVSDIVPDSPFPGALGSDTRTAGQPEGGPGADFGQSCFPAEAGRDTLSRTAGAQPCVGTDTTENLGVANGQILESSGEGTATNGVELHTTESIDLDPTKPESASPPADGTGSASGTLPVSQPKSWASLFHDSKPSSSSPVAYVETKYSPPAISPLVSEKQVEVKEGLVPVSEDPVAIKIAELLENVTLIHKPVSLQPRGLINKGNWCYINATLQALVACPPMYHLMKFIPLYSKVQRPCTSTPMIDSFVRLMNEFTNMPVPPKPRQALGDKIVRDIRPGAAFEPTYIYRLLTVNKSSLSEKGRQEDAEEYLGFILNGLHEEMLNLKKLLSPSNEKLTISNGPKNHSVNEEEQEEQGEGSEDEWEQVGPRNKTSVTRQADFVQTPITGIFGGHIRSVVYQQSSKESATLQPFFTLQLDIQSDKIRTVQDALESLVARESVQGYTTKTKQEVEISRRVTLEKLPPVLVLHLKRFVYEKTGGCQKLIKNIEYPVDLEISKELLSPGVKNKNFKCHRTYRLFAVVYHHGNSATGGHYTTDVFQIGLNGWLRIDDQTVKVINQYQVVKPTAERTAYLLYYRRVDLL
Chain of USP16 (Q9Y5T5 whole entry, looked up): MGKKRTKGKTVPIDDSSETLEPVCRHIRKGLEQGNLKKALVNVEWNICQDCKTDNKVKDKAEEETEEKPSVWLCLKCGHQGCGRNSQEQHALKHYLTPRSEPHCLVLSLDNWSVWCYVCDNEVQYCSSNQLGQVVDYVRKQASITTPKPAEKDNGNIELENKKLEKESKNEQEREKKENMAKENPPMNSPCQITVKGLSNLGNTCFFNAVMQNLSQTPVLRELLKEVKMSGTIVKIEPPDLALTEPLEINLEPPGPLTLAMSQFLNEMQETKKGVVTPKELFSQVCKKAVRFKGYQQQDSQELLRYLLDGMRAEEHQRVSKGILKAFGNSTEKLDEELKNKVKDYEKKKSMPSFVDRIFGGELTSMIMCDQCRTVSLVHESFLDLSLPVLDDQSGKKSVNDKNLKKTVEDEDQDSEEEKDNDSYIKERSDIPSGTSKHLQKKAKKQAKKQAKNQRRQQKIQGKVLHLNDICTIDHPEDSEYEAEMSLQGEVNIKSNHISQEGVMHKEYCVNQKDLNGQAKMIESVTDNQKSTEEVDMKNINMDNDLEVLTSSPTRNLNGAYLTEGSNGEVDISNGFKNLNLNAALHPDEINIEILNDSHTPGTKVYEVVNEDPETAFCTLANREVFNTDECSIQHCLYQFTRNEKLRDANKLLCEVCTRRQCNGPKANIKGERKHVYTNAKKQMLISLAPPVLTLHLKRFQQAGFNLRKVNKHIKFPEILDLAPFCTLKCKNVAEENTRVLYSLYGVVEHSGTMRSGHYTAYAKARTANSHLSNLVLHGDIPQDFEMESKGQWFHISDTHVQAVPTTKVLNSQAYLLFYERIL

On to `CC(NC(=O)CCl)c1cnn(C2CC2)c1` (stereo not given), for which the “log2 ratio of Biotin-Ahx-Ub-VS probe labelling” value in experiment [1] was -0.174; in experiment [2], -1.99 (active); in experiment [3] it was -0.0754; in experiment [4] it was -0.168; in experiment [5], -1.3 (active); in [6] it was 0.329. For the same compound, the “log2 ratio of Biotin-Ahx-Ub-VS probe labelling” value in experiment [7] was -0.187; in experiment [8], -0.103; in [9] it was -0.182; in experiment [10], -0.19.
